# According to PMC7862700, “An all-to-all approach to the identification of sequence-specific readers for epigenetic DNA modifications on cytosine”:
# Experiments:
# Test in all cases: DAPPL (digital affinity profiling via proximity ligation, sequencing); 10 mM Tris-HCl pH 7.5, 50 mM NaCl, 1 mM DTT, 4% glycerol, room temperature, 30 min; GST-TFs on glutathione beads, 16-mer random dsDNA library, 0.1% formaldehyde crosslink after washing; high values mean tight binding
# Settings in all cases: protein: recombinant; tags: N-terminal GST; dsDNA, one strand shown
# ETV1 = ETV1 (Homo sapiens, UniProt P50549 1-477)
# How it was run: (§1)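 Yeast served to express human transcription factors as GST fusions, which were then captured on glutathione beads and labelled with DNA barcodes. Pooled with a tag-only sample, they were incubated with 200 nmole of a 16-mer random double-stranded DNA library for 30 min at room temperature in Tris/NaCl/DTT/glycerol buffer, washed, crosslinked with 0.1% formaldehyde, ligated by proximity, amplified by PCR and sequenced. Dividing each hexamer's read frequency for a factor by its frequency for the tag-only sample gives the binding signal.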
# ERF = target: T1, ERF (Homo sapiens, UniProt P50548 1-548)
# T1 sequence: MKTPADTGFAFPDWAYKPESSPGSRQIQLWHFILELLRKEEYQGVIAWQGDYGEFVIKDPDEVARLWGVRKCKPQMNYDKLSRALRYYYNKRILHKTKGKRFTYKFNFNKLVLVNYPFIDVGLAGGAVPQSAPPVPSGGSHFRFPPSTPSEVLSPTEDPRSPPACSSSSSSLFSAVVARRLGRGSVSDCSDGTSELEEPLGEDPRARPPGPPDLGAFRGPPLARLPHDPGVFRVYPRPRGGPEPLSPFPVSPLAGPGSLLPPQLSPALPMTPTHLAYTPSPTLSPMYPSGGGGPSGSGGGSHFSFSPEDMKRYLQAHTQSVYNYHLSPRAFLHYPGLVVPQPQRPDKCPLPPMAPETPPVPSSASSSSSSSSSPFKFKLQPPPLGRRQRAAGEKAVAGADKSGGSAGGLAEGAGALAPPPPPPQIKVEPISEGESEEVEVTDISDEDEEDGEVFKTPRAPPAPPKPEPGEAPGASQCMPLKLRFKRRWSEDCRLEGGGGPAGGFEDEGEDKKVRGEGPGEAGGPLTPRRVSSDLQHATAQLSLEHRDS
# How it was run: as §1
# ETV3L = target: T2, ETV3L (Homo sapiens, UniProt Q6ZN32 1-361)
# T2 sequence: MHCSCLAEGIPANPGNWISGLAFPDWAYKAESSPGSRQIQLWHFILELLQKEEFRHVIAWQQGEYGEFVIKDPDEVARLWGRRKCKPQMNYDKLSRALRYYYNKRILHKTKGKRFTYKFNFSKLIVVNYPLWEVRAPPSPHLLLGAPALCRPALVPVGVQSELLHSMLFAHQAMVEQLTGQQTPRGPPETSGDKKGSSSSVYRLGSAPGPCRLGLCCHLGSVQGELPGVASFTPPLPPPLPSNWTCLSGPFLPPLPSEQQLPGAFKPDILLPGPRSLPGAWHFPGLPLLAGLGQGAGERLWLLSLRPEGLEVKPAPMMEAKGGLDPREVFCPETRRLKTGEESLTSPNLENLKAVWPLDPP
# How it was run: as §1
# ETS2 = target: T3, ETS2 (Homo sapiens, UniProt P15036 1-469)
# T3 sequence: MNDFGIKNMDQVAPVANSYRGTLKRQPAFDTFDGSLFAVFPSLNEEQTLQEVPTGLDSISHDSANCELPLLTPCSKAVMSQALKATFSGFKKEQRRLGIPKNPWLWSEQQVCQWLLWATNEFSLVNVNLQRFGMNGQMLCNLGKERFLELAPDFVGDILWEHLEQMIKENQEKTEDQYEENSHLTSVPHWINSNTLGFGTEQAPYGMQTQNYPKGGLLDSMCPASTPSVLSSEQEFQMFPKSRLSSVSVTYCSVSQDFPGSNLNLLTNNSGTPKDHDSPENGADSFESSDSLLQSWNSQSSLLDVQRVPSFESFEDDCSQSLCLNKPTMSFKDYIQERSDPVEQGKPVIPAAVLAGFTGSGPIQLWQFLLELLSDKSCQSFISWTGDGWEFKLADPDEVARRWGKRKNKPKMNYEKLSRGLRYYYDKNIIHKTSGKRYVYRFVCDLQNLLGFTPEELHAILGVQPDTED
# How it was run: as §1
# SPDEF = target: T4, SPDEF (Homo sapiens, UniProt O95238 1-335)
# T4 sequence: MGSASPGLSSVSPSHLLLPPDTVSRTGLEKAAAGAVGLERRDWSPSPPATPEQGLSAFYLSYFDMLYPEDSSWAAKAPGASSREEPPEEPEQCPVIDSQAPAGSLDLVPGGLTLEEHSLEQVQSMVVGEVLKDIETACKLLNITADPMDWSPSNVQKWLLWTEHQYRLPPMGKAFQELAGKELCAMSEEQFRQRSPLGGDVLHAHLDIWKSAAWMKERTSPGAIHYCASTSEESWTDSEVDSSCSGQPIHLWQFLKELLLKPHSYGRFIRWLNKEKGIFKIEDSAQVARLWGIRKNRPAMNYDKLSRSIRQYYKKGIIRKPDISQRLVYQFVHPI
# How it was run: as §1
# ETV7 = target: T5, ETV7 (Homo sapiens, UniProt Q9Y603 1-341)
# T5 sequence: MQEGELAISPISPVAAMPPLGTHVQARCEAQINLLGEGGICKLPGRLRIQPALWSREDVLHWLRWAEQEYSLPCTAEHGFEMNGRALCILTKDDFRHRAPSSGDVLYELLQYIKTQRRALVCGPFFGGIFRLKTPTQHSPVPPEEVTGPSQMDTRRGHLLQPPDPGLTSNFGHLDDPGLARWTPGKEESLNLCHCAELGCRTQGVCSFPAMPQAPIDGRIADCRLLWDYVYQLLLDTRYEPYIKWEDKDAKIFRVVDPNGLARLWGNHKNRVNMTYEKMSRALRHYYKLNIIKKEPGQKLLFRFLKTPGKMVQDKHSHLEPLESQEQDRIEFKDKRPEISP
# How it was run: as §1
# ELF5 = target: T6, ELF5 (Homo sapiens, UniProt Q9UKW6-2 1-255)
# T6 sequence: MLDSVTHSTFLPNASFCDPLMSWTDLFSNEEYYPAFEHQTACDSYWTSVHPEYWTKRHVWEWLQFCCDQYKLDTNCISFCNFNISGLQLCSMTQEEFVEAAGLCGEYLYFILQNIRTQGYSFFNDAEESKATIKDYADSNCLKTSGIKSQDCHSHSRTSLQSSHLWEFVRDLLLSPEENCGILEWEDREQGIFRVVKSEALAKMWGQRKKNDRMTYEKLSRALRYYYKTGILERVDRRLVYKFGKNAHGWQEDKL
# How it was run: as §1
# ETV3 = target: T7, ETV3 (Homo sapiens, UniProt P41162-2 1-143)
# T7 sequence: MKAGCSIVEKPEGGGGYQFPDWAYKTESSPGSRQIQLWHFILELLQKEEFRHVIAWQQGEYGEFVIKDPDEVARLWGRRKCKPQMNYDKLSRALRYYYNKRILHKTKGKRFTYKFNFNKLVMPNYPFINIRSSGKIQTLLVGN
# How it was run: as §1
# ETV6 = ETV6 (Homo sapiens, UniProt P41212 1-452)
# How it was run: as §1
# Sequence of ETV1 (P50549 whole entry, the tested form may be a part): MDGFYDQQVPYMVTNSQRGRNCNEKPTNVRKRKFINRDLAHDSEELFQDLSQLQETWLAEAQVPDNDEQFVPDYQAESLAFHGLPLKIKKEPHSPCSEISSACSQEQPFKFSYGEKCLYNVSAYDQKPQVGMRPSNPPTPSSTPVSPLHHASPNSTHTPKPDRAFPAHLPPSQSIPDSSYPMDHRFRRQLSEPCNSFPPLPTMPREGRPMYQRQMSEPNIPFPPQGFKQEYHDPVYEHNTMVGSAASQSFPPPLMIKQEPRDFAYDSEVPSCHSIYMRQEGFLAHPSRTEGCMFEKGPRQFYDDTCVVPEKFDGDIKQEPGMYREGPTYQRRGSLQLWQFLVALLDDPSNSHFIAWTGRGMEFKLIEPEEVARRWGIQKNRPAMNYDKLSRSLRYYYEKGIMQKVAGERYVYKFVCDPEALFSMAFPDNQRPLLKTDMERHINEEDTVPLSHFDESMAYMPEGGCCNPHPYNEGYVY
# Sequence of ETV6 (P41212 whole entry): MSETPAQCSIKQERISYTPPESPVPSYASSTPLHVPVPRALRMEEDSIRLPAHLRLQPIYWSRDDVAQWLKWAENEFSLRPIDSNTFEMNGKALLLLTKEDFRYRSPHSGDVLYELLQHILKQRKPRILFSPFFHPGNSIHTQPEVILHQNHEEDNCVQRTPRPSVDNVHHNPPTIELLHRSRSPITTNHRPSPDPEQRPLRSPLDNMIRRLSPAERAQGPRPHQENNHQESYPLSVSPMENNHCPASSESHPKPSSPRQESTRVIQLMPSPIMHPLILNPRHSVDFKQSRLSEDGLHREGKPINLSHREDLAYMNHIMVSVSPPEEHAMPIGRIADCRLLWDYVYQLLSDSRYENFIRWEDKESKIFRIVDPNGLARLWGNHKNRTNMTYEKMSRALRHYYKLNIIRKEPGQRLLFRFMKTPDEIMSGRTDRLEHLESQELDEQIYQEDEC
sequence,measurement,setting,value
CTGTTT,binding signal,ETV1,"1.5 fold enrichment (6-mer frequency, TF over GST control)"
same,binding signal,ERF,"1.37 fold enrichment (6-mer frequency, TF over GST control)"
same,binding signal,ETV3L,"1.49 fold enrichment (6-mer frequency, TF over GST control)"
same,binding signal,ETS2,"1.45 fold enrichment (6-mer frequency, TF over GST control)"
same,binding signal,SPDEF,"1.42 fold enrichment (6-mer frequency, TF over GST control)"
same,binding signal,ETV7,"1.38 fold enrichment (6-mer frequency, TF over GST control)"
same,binding signal,ELF5,"1.62 fold enrichment (6-mer frequency, TF over GST control)"
same,binding signal,ETV3,"1.36 fold enrichment (6-mer frequency, TF over GST control)"
same,binding signal,ETV6,"1.49 fold enrichment (6-mer frequency, TF over GST control)"
